Source: PubChem BioAssay (NCI)
About 79,000 compounds went through this panel and 15% of them were active in at least one assay; those are over-represented in the sample as a whole. Values without a mark were called inactive. Calls of active or inactive are those of the source. Cut-off read from the data, not from the text of the source: active = growth inhibition above about 70%; inactive = the rest.

Test: NCI Yeast Anticancer Drug Screen. Data for the rad50 strain (AID 155);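 note: 0% = growth of vehicle-only cultures of the same strain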
Details: S. cerevisiae rad50 strain growth inhibition; at 50.0 µM; stronger effect = higher value
In short: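 Inhibition values express reduced yeast growth in compound-treated cultures relative to vehicle-treated controls.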
In the case of `O=S(=O)(CS(=O)(=O)c1ccccc1Br)c1ccccc1Br`, the growth inhibition is reported as -7.65%.
Compound `c1ccc2c(c1)C1CC3N=NC1C23` (stereo not given) has a growth inhibition of 3.3%.
Work on `O=C1C(=O)N(CN2CCCCC2)c2ccccc21` yielded a growth inhibition of 10.4%.
`CCCCOc1ccccc1C(=O)OC` gave a growth inhibition of 23.9%.
For `CC(=O)NCCc1ccc(OC(C)=O)c(OC(C)=O)c1`, the growth inhibition was 0.15%.
`CC(NC(=O)C(Cc1ccccc1)NC(=O)OCc1ccccc1)C(=O)NC1C(CO)OC(n2cnc3c(N)ncnc32)C1O` (stereo not given) showed a growth inhibition of 15.3%.
Compound `Cc1cc(C(C)(C)CC(=O)O)cc(C)c1C` has a growth inhibition of 60.6%.
For `CC(=O)NC(CCCN)C(=O)NCc1ccccc1` (stereo not given), the growth inhibition was 3.45%.
`CCCCCCCCCC(=O)OCCCC(CCCOC(=O)CCCCCCCCC)OC(=O)CCCCCCCCC` showed a growth inhibition of -19.9%.
With `Cc1ccc(Nc2nnc(-c3ccc4c(c3)OCO4)o2)c(C)c1` the growth inhibition was 22.8%.
Work on `C(=C\C[P+](c1ccccc1)(c1ccccc1)c1ccccc1)/C[P+](c1ccccc1)(c1ccccc1)c1ccccc1` yielded a growth inhibition of 12.3%.
Work on `CCCCn1c2nc3ccccc3c-2nc2cc(OC)c(OC)cc21` yielded a growth inhibition of 26.1%.
In the case of `CCOc1ccc(NC(=O)Nc2cccc(Cl)c2C)cc1`, the growth inhibition is reported as 0.45%.
For `Ic1ccc(Nc2ncnc3sc4c(c23)CCCC4)cc1`, the growth inhibition was 24.2%.
With `CC(=O)Oc1cccc(CN2CCc3ccccc3C2)c1` the growth inhibition was -3.05%.
Compound `CN(C)c1ccc(C=C(C(=O)O)C(=O)O)cc1` has a growth inhibition of -5.2%.
With `COc1ccc(OC)c(NC(=O)Nc2cc(Cl)ccc2C)c1` the growth inhibition was 4.25%.
Compound `COC1OC(C)CC(O)C1O` (stereo not given) has a growth inhibition of 5.3%.
Compound `COCCNC(c1ccccc1)C(O)c1ccccc1` (stereo not given) has a growth inhibition of 6.4%.
Work on `C[N+](C)(C)/N=C/c1ccc(O)c(O)c1` yielded a growth inhibition of -48.2%.
For `COc1cc(C(C)O)c[n+](Cc2ccccc2)c1` (stereo not given), the growth inhibition was -31.6%.
For `COc1ccc(NC(=O)CC(=O)n2nc(-c3ccccc3)c(N=Nc3ccccc3C)c2-c2ccccc2)cc1`, the growth inhibition was -1.5%.
For `COC1OCC(NC(=O)CNC(=O)CCCCCCCCCCCCC(C)C)C(O)C1O` (stereo not given), the growth inhibition was 16.2%.
Compound `O=S1(=O)C2CCC(C2)C1Cl` (stereo not given) has a growth inhibition of 4.5%.
`NC(N)=NNC(=S)S` showed a growth inhibition of 10.9%.
Work on `COC(=O)C(=[N+]=[N-])C(=O)c1cccc([N+](=O)[O-])c1` yielded a growth inhibition of 11.1%.
For `Clc1ccc2oc(N3CCOCC3)nc2c1`, the growth inhibition was 20.6%.
Compound `O.[Cl][Pt].[NH-]CC[S-]` has a growth inhibition of -9.5%.
`CCC(/C=C\C(C)C1CCC2C3CC=C4CC(OC)CCC4(C)C3CCC12C)C(C)C` (stereo not given) showed a growth inhibition of 25.2%.
For `ClC[P+](c1ccccc1)(c1ccccc1)c1ccccc1`, the growth inhibition was 38.2%.
With `CCCCCCCCCCN=C(N)CSSCC(N)=NCCCCCCCCCC` the growth inhibition was 96.2% (active).
`COc1ccc(OC)c2cc3c(cc12)C(=O)C(C)=C(C)C3=O` showed a growth inhibition of 6.15%.
For `CCCCCOCC(O)CNCCNCC(O)COCCCCC` (stereo not given), the growth inhibition was 8%.
`CC[n+]1c(C)sc2cc(Cl)c(-c3ccccc3)cc21` gave a growth inhibition of 23.4%.
`C=CCC[P+](c1ccccc1)(c1ccccc1)c1ccccc1` gave a growth inhibition of 37.2%.
In the case of `Nc1nnc2nc(C(C(=O)/C=C\c3cccc(O)c3)c3nc4nnc(N)n4[nH]c3=O)c(=O)[nH]n12`, the growth inhibition is reported as 30.4%.
With `C/C(=N\[N+](C)(C)C)c1ccc2ccccc2c1` the growth inhibition was 9.65%.
In the case of `C=CCCC(C)(C(=O)OCC)C(=O)OCC`, the growth inhibition is reported as 7.45%.
In the case of `O=C(/C=C/C=C/c1ccccc1)CCc1ccccc1`, the growth inhibition is reported as 6.75%.
For `C[C@H]1C[C@H]2[C@@H]3CC[C@@]4(OCC4=O)[C@@]3(C)C[C@H](O)[C@]2(F)[C@@]2(C)C=CC(=O)C=C12`, the growth inhibition was -16.6%.
